From article PMC11062922 (Nature Chemical Biology, 2023)

Columns and labels:
Parameters in all cases: species or system human, MV4-11 + K-562 + COLO205 + SK-N-BE2 + OVCAR-8
ACVR1B = conditions: read-out: apparent Kd; compound concentrations: 100 nM and 1000 nM (sheet 'Samples'), CATDS: 5.2307110654739801E-2; n = 1
ACVR1 = conditions: read-out: apparent Kd; compound concentrations: 100 nM and 1000 nM (sheet 'Samples'), CATDS: 1.9559764953072701E-2; n = 1
ACVR2B = conditions: read-out: apparent Kd; compound concentrations: 100 nM and 1000 nM (sheet 'Samples'), CATDS: 2.6273503134627601E-2; n = 1
BCR = conditions: read-out: apparent Kd; compound concentrations: 100 nM and 1000 nM (sheet 'Samples'), CATDS: 2.1537689296735201E-2; n = 1
BMPR1B = conditions: read-out: apparent Kd; compound concentrations: 100 nM and 1000 nM (sheet 'Samples'), CATDS: 2.4616373356857599E-2; n = 1
BRAF = conditions: read-out: apparent Kd; compound concentrations: 100 nM and 1000 nM (sheet 'Samples'), CATDS: 1.9586867815954801E-2; n = 1
BUB1 = conditions: read-out: apparent Kd; compound concentrations: 100 nM and 1000 nM (sheet 'Samples'), CATDS: 2.2537896529622702E-2; n = 1
CIT = conditions: read-out: apparent Kd; compound concentrations: 100 nM and 1000 nM (sheet 'Samples'), CATDS: 2.75730146177765E-2; n = 1
CSNK1A1 = conditions: read-out: apparent Kd; compound concentrations: 100 nM and 1000 nM (sheet 'Samples'), CATDS: 2.3707563911338599E-2; n = 1
CSNK1D = conditions: read-out: apparent Kd; compound concentrations: 100 nM and 1000 nM (sheet 'Samples'), CATDS: 4.2810001426460499E-2; n = 1
CSNK1E = conditions: read-out: apparent Kd; compound concentrations: 100 nM and 1000 nM (sheet 'Samples'), CATDS: 3.2440470018423401E-2; n = 1
EPHA1 = conditions: read-out: apparent Kd; compound concentrations: 100 nM and 1000 nM (sheet 'Samples'), CATDS: 3.1864310867846697E-2; n = 1
FRK = conditions: read-out: apparent Kd; compound concentrations: 100 nM and 1000 nM (sheet 'Samples'), CATDS: 4.4669706945154999E-2; n = 1
FYN = conditions: read-out: apparent Kd; compound concentrations: 100 nM and 1000 nM (sheet 'Samples'), CATDS: 2.2205933689287499E-2; n = 1
MAPK14 = conditions: read-out: apparent Kd; compound concentrations: 100 nM and 1000 nM (sheet 'Samples'), CATDS: 3.89835717032921E-2; n = 1
MAPK9 = conditions: read-out: apparent Kd; compound concentrations: 100 nM and 1000 nM (sheet 'Samples'), CATDS: 1.8300020860960699E-2; n = 1
MAPKAPK2 = conditions: read-out: apparent Kd; compound concentrations: 100 nM and 1000 nM (sheet 'Samples'), CATDS: 2.4524702318677E-2; n = 1
PKN3 = conditions: read-out: apparent Kd; compound concentrations: 100 nM and 1000 nM (sheet 'Samples'), CATDS: 0.20654584562915099; n = 1
PRKCI = conditions: read-out: apparent Kd; compound concentrations: 100 nM and 1000 nM (sheet 'Samples'), CATDS: 3.04574994167322E-2; n = 1
PRKD2 = conditions: read-out: apparent Kd; compound concentrations: 100 nM and 1000 nM (sheet 'Samples'), CATDS: 2.0032181023514398E-2; n = 1
PTK6 = conditions: read-out: apparent Kd; compound concentrations: 100 nM and 1000 nM (sheet 'Samples'), CATDS: 3.9660106147075401E-2; n = 1
RET = conditions: read-out: apparent Kd; compound concentrations: 100 nM and 1000 nM (sheet 'Samples'), CATDS: 0.10726511440353401; n = 1
RIPK2 = conditions: read-out: apparent Kd; compound concentrations: 100 nM and 1000 nM (sheet 'Samples'), CATDS: 0.143338451264474; n = 1
RIPK3 = conditions: read-out: apparent Kd; compound concentrations: 100 nM and 1000 nM (sheet 'Samples'), CATDS: 5.5820006344930999E-2; n = 1
RPS6KB1 = conditions: read-out: apparent Kd; compound concentrations: 100 nM and 1000 nM (sheet 'Samples'), CATDS: 1.9963914199749098E-2; n = 1
SIK2 = conditions: read-out: apparent Kd; compound concentrations: 100 nM and 1000 nM (sheet 'Samples'), CATDS: 2.1322969574131299E-2; n = 1
SIK3 = conditions: read-out: apparent Kd; compound concentrations: 100 nM and 1000 nM (sheet 'Samples'), CATDS: 2.2436255384138602E-2; n = 1
SLK = conditions: read-out: apparent Kd; compound concentrations: 100 nM and 1000 nM (sheet 'Samples'), CATDS: 3.1142117408046201E-2; n = 1
STK10 = conditions: read-out: apparent Kd; compound concentrations: 100 nM and 1000 nM (sheet 'Samples'), CATDS: 2.2718990110139101E-2; n = 1
TGFBR1 = conditions: read-out: apparent Kd; compound concentrations: 100 nM and 1000 nM (sheet 'Samples'), CATDS: 5.82262421070339E-2; n = 1
TGFBR2 = conditions: read-out: apparent Kd; compound concentrations: 100 nM and 1000 nM (sheet 'Samples'), CATDS: 8.8931452038097006E-2; n = 1
TNIK = conditions: read-out: apparent Kd; compound concentrations: 100 nM and 1000 nM (sheet 'Samples'), CATDS: 1.9385936597074001E-2; n = 1

## CC(C)(CN)c1nc(-c2ccc(Cl)c(O)c2)c(-c2ccncc2)[nH]1.O=C(O)C(F)(F)F [SB-477794-AAA]
ACVR1B
  potency estimated from few doses: 55.4 nM
ACVR1
  potency estimated from few doses: 1330 nM
ACVR2B
  potency estimated from few doses: 388 nM
BCR
  potency estimated from few doses: 833 nM
BMPR1B
  potency estimated from few doses: 488 nM
BRAF
  potency estimated from few doses: 1320 nM
BUB1
  potency estimated from few doses: 687 nM
CIT
  potency estimated from few doses: 330 nM
CSNK1A1
  potency estimated from few doses: 562 nM
CSNK1D
  potency estimated from few doses: 92.5 nM
CSNK1E
  potency estimated from few doses: 199 nM
EPHA1
  potency estimated from few doses: 210 nM
FRK
  potency estimated from few doses: 82.8 nM
FYN
  potency estimated from few doses: 730 nM
MAPK14
  potency estimated from few doses: 119 nM
MAPK9
  potency estimated from few doses: 2000 nM
MAPKAPK2
  potency estimated from few doses: 495 nM
PKN3
  potency estimated from few doses: 2.21 nM
PRKCI
  potency estimated from few doses: 241 nM
PRKD2
  potency estimated from few doses: 1170 nM
PTK6
  potency estimated from few doses: 113 nM
RET
  potency estimated from few doses: 9.97 nM
RIPK2
  potency estimated from few doses: 5.13 nM
RIPK3
  potency estimated from few doses: 47.1 nM
RPS6KB1
  potency estimated from few doses: 1200 nM
SIK2
  potency estimated from few doses: 871 nM
SIK3
  potency estimated from few doses: 699 nM
SLK
  potency estimated from few doses: 225 nM
STK10
  potency estimated from few doses: 665 nM
TGFBR1
  potency estimated from few doses: 42.5 nM
TGFBR2
  potency estimated from few doses: 15.4 nM
TNIK
  potency estimated from few doses: 1400 nM
